# The campaign covered roughly 2,400 compounds. About 360 (15%) were called active.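 The calls were made as follows: active = viability falls under 70% at one or more tested concentrations, taken as toxicity; inactive = viability stays over 70% at every dose.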 Only a sample is shown. Measured potencies and affinities stand elsewhere.
# Test: viability loss in HeLa cells – cytotoxicity control for MgcRacGAP inhibitor project, dose response (AID 624300);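 also: 100% = median of untreated control wells on the same plate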
# Conditions: CellTiter-Glo luminescence, 24 h; series mostly up to 100 µM; viability: at the top concentration
row,Structure (SMILES),viability
1,CCOC(=O)c1c(C)[nH]sc1=S,97.5% (inactive)
2,CCN(CC)c1ccc(NC(=O)CSC(=O)c2ccccc2)cc1,111% (inactive)
3,CCN(CC)c1ccc(NC(=O)Nc2ccccc2)cc1,99.7% (inactive)
4,CCN(CC)c1ccc(/C=N/O)cc1,99.6% (inactive)
5,CCN(CC)c1ccc(NC(=O)C2CCCC2)cc1,101% (inactive)
6,CCN(CC)c1ccc(/C=N/N2CCOCC2)c(O)c1,109% (inactive)
7,CN(C)c1ccc(/C=N/N2CCN(Cc3ccccc3Cl)CC2)cc1,106% (inactive)
8,CCOc1cc(/C=C2\SC(=O)N=C2N)ccc1O,92.6% (inactive)
9,C=CCN(CC=C)C(=O)C1CCN(Cc2ccc(OCc3ccccc3)cc2)CC1,88.6% (inactive)
10,COc1ccc(N2CCN(C(=O)NC3CCCCC3)CC2)cc1,100% (inactive)
11,CC1=CC(C)(C)N(C(=O)CNC2CCCC2)c2cc(C)ccc21,85.7% (inactive)
12,COc1cc(/C=N\NC(=O)c2c(C)nc3cc(C)ccn23)ccc1O,97% (inactive)
13,CN(C)c1ccc(NC(=O)CN2C(=O)c3ccccc3C2=O)cc1,101% (inactive)
14,O=C1C(Cl)=C(NCCc2ccccc2)C(=O)c2ccccc21,95.7% (inactive)
15,COc1ccc(Nc2ccc3ccccc3c2)cc1,91% (inactive)
16,COc1ccc(O/C(=N\S(=O)(=O)c2ccccc2)c2ccccc2)cc1,103% (inactive)
17,O=C(NN=Cc1ccc(O)cc1O)c1ccccc1NS(=O)(=O)c1cccs1,97.2% (inactive)
18,COc1ccc(C=C2C(=O)c3ccccc3C2=O)cc1O,89% (inactive)
19,O=S1(=O)N=C(Nc2ccc(O)cc2)c2ccccc21,99.3% (inactive)
20,O=C(CNC(=O)c1cccnc1)N/N=C/c1ccc(O)cc1O,98.5% (inactive)
21,COc1cc(/C=C/C(=O)OCC(=O)c2ccc[nH]2)ccc1O,97.6% (inactive)
22,COCCNCC(=O)Nc1nc(C)cs1,97.8% (inactive)
23,Cc1ccc(CNc2ccc(N3CCOCC3)cc2)s1,91.8% (inactive)
24,CN(C1CCCCC1)S(=O)(=O)c1cccc2nsnc12,102% (inactive)
25,COc1cc(/C=N/NC(=O)C2CCN(CC(O)COCc3ccccc3)CC2)ccc1O (configuration not stated),88.3% (inactive)
26,COc1cc(/C=N/NC(=O)CNC(=O)c2ccco2)ccc1O,100% (inactive)

row,Structure (SMILES),viability
1,O=C(/C(=C/c1ccccc1)n1cncn1)c1ccc(Cl)cc1Cl,86.1% (inactive)
2,Cc1ccn2c(Nc3ccc4c(c3)OCO4)c(-c3ccc(O)cc3)nc2c1,82.2% (inactive)
3,COc1cc(-c2nc3cnccn3c2Nc2ccc(C)cc2)ccc1O,103% (inactive)
4,CCOc1ccc(N)cc1OC,102% (inactive)
5,Cc1cc(Cl)cc2sc(=S)[nH]c12,92.3% (inactive)
6,NC(=S)N/N=C/c1cccc(O)c1O,90.1% (inactive)
7,O=C(CNc1ccc2c(c1)OCO2)N/N=C\c1ccccc1Cl,99.7% (inactive)
8,Cc1ccc(C2CC(=O)N3CN(c4ccc(Br)cc4)CSC3=C2C#N)o1 (configuration not stated),103% (inactive)
9,OC1CCN(C(=S)Nc2ccc(Nc3ccccc3)cc2)CC1,101% (inactive)
10,Nc1ccc(N2CCN(c3ccc(Cl)c(Cl)c3)CC2)cc1,105% (inactive)
11,CCN(Cc1ccncc1)Cc1ccc(OC)c(OC)c1,97.9% (inactive)
12,COc1ccc(NC2CCCN(C(=O)COc3ccc(Cl)cc3C)C2)cc1OC (configuration not stated),96.1% (inactive)
13,COc1ccc(NC(=O)n2ncc3c(C)cccc32)cc1OC,102% (inactive)
14,CCCC(=Nc1ccc(N)cc1)C1=C(O)C(C(=O)OC)C(C)(C)CC1=O (configuration not stated),99.8% (inactive)
15,COC(=O)NCC(c1ccc2c(c1)OCO2)N1CCN(c2ccc(OC)cc2)CC1 (configuration not stated),101% (inactive)
16,COc1ccc(N2CCN(C(CNC(=O)CC(C)(C)C)c3ccc4c(c3)OCO4)CC2)cc1 (configuration not stated),99% (inactive)
17,COc1cc2c(cc1N)-c1ccc(N)cc1C2=O,89% (inactive)
18,COc1cc(/C=C/CN2CCN(Cc3ccc(C)o3)C(CCO)C2)ccc1O (configuration not stated),99.8% (inactive)
19,COc1ccc(/C=N/NC(=O)c2cc[n+]([O-])cc2)cc1O,102% (inactive)
20,Cc1ccc(O)c(C=Nc2ccc3[nH]ncc3c2)c1,95.6% (inactive)
21,Nc1ccc2nc(C3CCCCC3)[nH]c2c1,98.5% (inactive)
22,CCOC(=O)C1Nc2ccc(C(=O)O)cc2C2C=CCC12 (configuration not stated),102% (inactive)
23,CCOc1cc(/C=N/N2CCN(Cc3ccccc3)CC2)ccc1O,98.8% (inactive)
24,Cc1sc2nc(CN3CCOCC3)nc(N3CCOCC3)c2c1C,96.9% (inactive)
25,O=S(=O)(Nc1ccccc1F)c1cccc(NC(=S)NCCN2CCOCC2)c1,98.2% (inactive)
26,CCN(CC)c1ccc(NC(=O)CN(C)Cc2cccs2)cc1,88.1% (inactive)

row,Structure (SMILES),viability
1,O=C1/C(=C\c2ccccc2)CN(C(=O)CCN2CCCCC2)C/C1=C/c1ccccc1,134% [at 50 µM] (inactive)
2,CN(C)S(=O)(=O)c1cc(NC(=O)CNCCN2CCOCC2)ccc1Cl,101% (inactive)
3,COc1cc(/C=N/NC(=O)c2cc(C)oc2C)ccc1O,89.2% (inactive)
4,COC(=O)/C(=C/Nc1ccc(O)cc1)[N+](=O)[O-],96.5% (inactive)
5,Nc1ccc2c(c1)Cc1cc(N)c(Cl)cc1-2,93.7% (inactive)
6,COc1cc(C(C)n2nnc3ccccc32)ccc1O (configuration not stated),91% (inactive)
7,COc1ccccc1OCCCCCCN1CCOCC1,97.8% (inactive)
8,COCCNC(=S)Nc1cc(OC)c(OC)cc1C#N,99.9% (inactive)
9,Cc1cc(NS(=O)(=O)c2ccc(Nc3nc(-c4ccc(O)cc4)cs3)cc2)no1,89.7% (inactive)
10,Cc1nc2ncccn2c1-c1csc(Nc2ccc(O)cc2)n1,102% (inactive)
11,Oc1ccc(-c2csc(Nc3ccccn3)n2)cc1,95.4% (inactive)
12,Cc1ccnc(Nc2nc(-c3ccc(O)cc3)cs2)c1,91.6% (inactive)
13,Cc1cc(O)ccc1Nc1nc(-c2cccs2)cs1,98% (inactive)
14,CC(=O)Nc1cccc(-c2csc(NCc3ccccc3)n2)c1,93.2% (inactive)
15,NS(=O)(=O)c1ccc(Nc2nc(-c3ccc(O)cc3)cs2)cc1,83.6% (inactive)
16,CC(C)Oc1ccc(OCCn2c(=S)[nH]c3c(N)ncnc32)cc1,96.8% (inactive)
17,CSc1ccccc1NC(=O)CN(C)C(C)C(=O)NCc1ccc2c(c1)OCO2 (configuration not stated),93.6% (inactive)
18,COc1cc(/C=C/C(=O)OCC(=O)Nc2ccc3c(c2)OCO3)ccc1O,105% (inactive)
19,Nn1c(=S)[nH]c2sc3c(c2c1=O)CCCC3,90.2% (inactive)
20,Cc1cc(C)c(OCC(O)CN2CCN(C(=O)c3ccccc3)CC2)c(C)c1 (configuration not stated),97.2% (inactive)
21,COc1nc(Nc2ccc(O)cc2)nc(OC(C(F)(F)F)C(F)(F)F)n1,86.8% (inactive)
22,O=C(c1cccc(F)c1)N1CCN(Cc2cccc(Br)c2)CC1,94.4% (inactive)
23,OCCN1CCN(C(=S)Nc2cccc(C(F)(F)F)c2)CC1,89.7% (inactive)
24,N#CC1=C(S)N(c2ccc(F)cc2)C(c2cccs2)NC1=O (configuration not stated),98.2% (inactive)
25,O=C(O)c1ccc(-c2ccc(/C=c3/sc4nc5ccccc5n4c3=O)o2)cc1Cl,104% (inactive)

# Reference: PubChem BioAssay AID624300 (Southern Research Specialized Biocontainment Screening …, 2012)
